Data as given in PubChem BioAssay (NCATS).
Records with an inconclusive call do not appear. Activity calls are given as the source filed them. The call rests on the fitted dose curve; in most records, active means well fitted curve in the direction sought with a large enough effect; inconclusive means small, poorly fitted or top-dose-only effect, or another doubt; inactive means no such curve, though single readings can be large; an effect the other way counts as inactive or inconclusive.

Assays:
C33A = assay: Primary qHTS to identify gynecologic anti-cancer compounds using libraries of approved drugs and bioactive compounds (AID 1345084); details: Gynecologic cancer cell panel viability, ATPlite luminescence, 48 h; series mostly up to 57.5 µM; further: nearly all actives have a fitted effect of over 55% in size; further: potency means the concentration at half of the fitted maximal effect
Method in brief: (§1)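 Cytotoxicity screen measuring ATP content by luciferase luminescence. Each compound is applied at five concentrations for 48 h at 37 C with 5% CO2.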

CASKI = assay: as above; details: Gynecologic cancer cell panel viability, ATPlite luminescence, 48 h; series mostly up to 57.5 µM
Method in brief: as §1

HeLa = assay: as above; details: Gynecologic cancer cell panel viability, ATPlite luminescence, 48 h; series mostly up to 57.5 µM
Method in brief: as §1

SKOV3 = assay: as above; details: Gynecologic cancer cell panel viability, ATPlite luminescence, 48 h; series mostly up to 57.5 µM
Method in brief: as §1

Tov112D = assay: as above; details: Gynecologic cancer cell panel viability, ATPlite luminescence, 48 h; series mostly up to 57.5 µM
Method in brief: as §1

Es-2 = assay: as above; details: Gynecologic cancer cell panel viability, ATPlite luminescence, 48 h; series mostly up to 57.5 µM
Method in brief: as §1

Hek293T = assay: as above; details: Gynecologic cancer cell panel viability, ATPlite luminescence, 48 h, control line for the selectivity index; series mostly up to 57.5 µM
Method in brief: as §1

JEG-3 = assay: as above; details: Gynecologic cancer cell panel viability, ATPlite luminescence, 48 h; series mostly up to 57.5 µM
Method in brief: as §1

OV90 = assay: as above; details: Gynecologic cancer cell panel viability, ATPlite luminescence, 48 h; series mostly up to 57.5 µM
Method in brief: as §1

PA-1 = assay: as above; details: Gynecologic cancer cell panel viability, ATPlite luminescence, 48 h; series mostly up to 57.5 µM
Method in brief: as §1

Tov-21-G = assay: as above; details: Gynecologic cancer cell panel viability, ATPlite luminescence, 48 h; series mostly up to 57.5 µM
Method in brief: as §1

[1] = qHTS assay to identify inhibitors of the type 1 interferon - major histocompatibility complex class I in skeletal muscle: Counter screen cell viability and HiBit confirmation (AID 1347412); details: iHSKM muscle cells + IFN-b, HiBiT or CellTiter-Glo, 24 h; Viability; at 45.9 µM (top of the series); further: nearly all actives have a fitted effect of over 60% in size
Method in brief: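 Myoblasts (C25cl48, HLA-B HiBiT) seeded in medium without dexamethasone, IFN-b 4 ng/ml added except unstimulated columns; 1 hr later compounds pinned (12-pt 1:3, top 46 uM final). Incubated 24 hrs, lysed 10 min, luminescence measured.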
On the % scale 0 is the no-effect control and ±100 the full control effect.

C=C1C(=O)O[C@@H]2[C@H]1CC[C@H](C)C(CCC(=O)O)C2(C)O (some centres not stated)
inactive: Potency (C33A) | Potency (CASKI) | Potency (HeLa) | Potency (SKOV3) | Potency (Tov112D)

COc1cc2ncnc(Nc3cccc(I)c3)c2cc1OC
inactive: Potency (C33A) | Potency (CASKI) | Potency (Es-2) | Potency (Hek293T) | Potency (JEG-3) | Potency (OV90) | Potency (PA-1) | Potency (Tov-21-G) | Potency (Tov112D)

O=S(=O)(NCc1cccc2ccccc12)c1cc(Cl)c(Oc2cccc(N3CCNCC3)c2)s1
inactive: Potency (C33A) | Potency (CASKI) | Potency (HeLa) | Potency (JEG-3) | Potency (OV90) | Potency (Tov-21-G) | Potency (Tov112D)

C/C=C(/C)C(=O)O[C@H]1[C@H](OC(=O)/C(C)=C\C)[C@@]23C(CC1(C)C)[C@]1(CCC4[C@@]5(C)CC[C@H](O[C@@H]6O[C@H](C(=O)O)[C@@H](O)[C@H](O[C@@H]7O[C@H](CO)[C@H](O)[C@H](O)[C@H]7O[C@@H]7O[C@@H](C)[C@H](O)[C@@H](O)[C@H]7O[C@@H]7OC[C@@H](O)[C@H](O)[C@H]7O)[C@H]6O[C@@H]6O[C@H](CO)[C@H](O)[C@H](O)[C@H]6O)C(C)(C)C5CC[C@@]4(C)[C@]1(C)C[C@H]2O)O[C@H]3O (some centres not stated)
inactive: activity change, negative = cytotoxicity (C33A) -26.4% [at 6.55 µM] | activity change, negative = cytotoxicity (CASKI) -8.52% [at 6.55 µM] | activity change, negative = cytotoxicity (Es-2) 0.581% [at 6.55 µM] | activity change, negative = cytotoxicity (HeLa) 16.8% [at 6.55 µM] | activity change, negative = cytotoxicity (Tov112D) -22.5% [at 6.55 µM]

Cc1nc(Nc2cnn(C3CCNCC3)c2)nc2c1N(C)C(=O)c1cc3ccccc3cc1N2C
inactive: Potency (C33A) | Potency (CASKI) | Potency (Es-2) | Potency (Hek293T) | Potency (JEG-3) | Potency (OV90) | Potency (PA-1) | Potency (Tov-21-G) | Potency (Tov112D)

CC(C)S(=O)(=O)Nc1ccc(F)c(C(=O)c2c[nH]c3ncc(-c4cccnc4)cc23)c1F
active: Potency (SKOV3) 25.1 µM
inactive: Potency (C33A) | Potency (CASKI) | Potency (Hek293T) | Potency (JEG-3) | Potency (Tov112D)

C=C1CC2OC(=O)C(=C)C2C(OC(=O)/C(C)=C\C)CC2(C)OC1=CC2=O (configuration not stated)
active: Potency (C33A) 11.2 µM | Potency (Es-2) 10 µM | Potency (SKOV3) 11.2 µM | Potency (Tov-21-G) 11.2 µM
inactive: Potency (CASKI) | Potency (HeLa) | Potency (OV90) | Potency (Tov112D)

CC1CCCC[C@H]2C(=O)C=C[C@H](O)[C@@H]2CC(=O)O1 (some centres not stated)
inactive: Potency (CASKI)
active: Potency (C33A) 20 µM | Potency (Es-2) 10 µM | Potency (Hek293T) 15.8 µM | Potency (PA-1) 10 µM | Potency (SKOV3) 3.55 µM | Potency (Tov112D) 14.1 µM

COc1cc2c(cc1-c1c(C)noc1C)ncc1[nH]c(=O)n(C(C)c3ccccn3)c12 (configuration not stated)
active: Potency (SKOV3) 12.6 µM
inactive: Potency (C33A) | Potency (CASKI) | Potency (Hek293T) | Potency (JEG-3) | Potency (Tov112D)

O=C(c1c(F)ccc(NS(=O)(=O)N2CC[C@@H](F)C2)c1F)c1c[nH]c2ncc(-c3cnc(C4CC4)nc3)cc12
active: Potency (Tov-21-G) 11.2 µM
inactive: Potency (C33A) | Potency (CASKI) | Potency (HeLa) | Potency (Hek293T) | Potency (JEG-3) | Potency (PA-1) | Potency (Tov112D)

CC(=O)N1CCN(CCOc2ccc(C3CCN(C4=Nn5c(nnc5C(F)(F)F)CC4)CC3)cc2)CC1
inactive: Potency (C33A) | Potency (CASKI) | Potency (Es-2) | Potency (JEG-3) | Potency (OV90) | Potency (Tov-21-G) | Potency (Tov112D)

COc1cc2ncnc(Oc3ccc(CC(=O)Nc4cnn(C(C)C)c4)cc3)c2cc1OC
inactive: Potency (C33A) | Potency (Es-2) | Potency (HeLa) | Potency (Hek293T) | Potency (JEG-3) | Potency (OV90) | Potency (PA-1) | Potency (SKOV3) | Potency (Tov-21-G) | Potency (Tov112D)

CCOc1cc(C(C)(C)C)ccc1C1=NC(C)(c2ccc(Cl)cc2)C(C)(c2ccc(Cl)cc2)N1C(=O)N1CCN(CCCS(C)(=O)=O)CC1 (configuration not stated)
inactive: Potency (C33A) | Potency (Es-2) | Potency (HeLa) | Potency (Hek293T) | Potency (JEG-3) | Potency (OV90) | Potency (SKOV3)
active: Potency (PA-1) 6.31 µM | Potency (Tov-21-G) 15.8 µM

CC(C)c1ccc(-c2cc(=O)c3ccccc3o2)cc1
active: Potency (C33A) 11.2 µM | Potency (JEG-3) 8.91 µM
inactive: Potency (CASKI)

C=C(C)C(=O)O[C@H]1[C@H]2C(=C)C(=O)O[C@@H]2C[C@@H](C)[C@@H]2O[C@@H]2C(=O)[C@](C)(O)[C@@H]1OC(=O)C(=C)C
active: Potency (C33A) 10 µM | Potency (CASKI) 10 µM | Potency (Es-2) 7.94 µM | Potency (Hek293T) 2.82 µM | Potency (JEG-3) 12.6 µM | Potency (SKOV3) 10 µM

CCC1C(=O)N(C)c2cnc(Nc3ccc(C(=O)NC4CCN(C)CC4)cc3OC)nc2N1C1CCCC1 (configuration not stated)
active: Potency (C33A) 20 µM | Potency (CASKI) 3.98 µM | Potency (JEG-3) 28.2 µM | Potency (PA-1) 1.78 µM | Potency (SKOV3) 6.31 µM

C=CC(=O)N1CCC(Oc2cc3c(Nc4ccc(Cl)c(Cl)c4F)ncnc3cc2OC)CC1
active: Potency (CASKI) 22.4 µM | Potency (Tov-21-G) 25.1 µM
inactive: Potency (C33A) | Potency (Es-2) | Potency (JEG-3)

CC#CC(=O)Nc1ccc2ncnc(Nc3cccc(Br)c3)c2c1
active: Potency (C33A) 11.2 µM | Potency (CASKI) 8.91 µM | Potency (Es-2) 14.1 µM | Potency (PA-1) 7.94 µM | Potency (Tov-21-G) 14.1 µM | Potency (Tov112D) 12.6 µM
inactive: Potency (JEG-3) | Potency (OV90)

Cc1[nH]c(/C=C2\C(=O)Nc3ccc(F)cc32)c(C)c1C(=O)NCCN1CCCC1
active: Potency (SKOV3) 15.8 µM
inactive: Potency (C33A) | Potency (CASKI) | Potency (Es-2) | Potency (Hek293T) | Potency (JEG-3) | Potency (OV90) | Potency (Tov112D) | activity change, negative = inhibition [1] -1.6%

COc1cc(C(N)=O)nc(-c2ccccn2)c1O
inactive: Potency (C33A) | Potency (Es-2) | Potency (HeLa) | Potency (Hek293T) | Potency (JEG-3) | Potency (OV90) | Potency (PA-1) | Potency (SKOV3) | Potency (Tov-21-G) | Potency (Tov112D)
